{"source": "PubChem BioAssay (NCATS)", "note": "Results filed as inconclusive are left out. Values without a mark were called inactive. Active and inactive are the calls of the source. The call rests on the fitted dose curve; in most records, active means well fitted inhibition curve with a large enough effect; inconclusive means small, poorly fitted or top-dose-only effect; inactive means no such curve, though single readings can be large or run the other way. Potency means the concentration at half of the fitted maximal effect."}
{"target": "N-terminal Xaa-Pro-Lys N-methyltransferase 1 (Homo sapiens) (UniProt Q9BV86)", "sequence (Q9BV86 whole entry, looked up)": "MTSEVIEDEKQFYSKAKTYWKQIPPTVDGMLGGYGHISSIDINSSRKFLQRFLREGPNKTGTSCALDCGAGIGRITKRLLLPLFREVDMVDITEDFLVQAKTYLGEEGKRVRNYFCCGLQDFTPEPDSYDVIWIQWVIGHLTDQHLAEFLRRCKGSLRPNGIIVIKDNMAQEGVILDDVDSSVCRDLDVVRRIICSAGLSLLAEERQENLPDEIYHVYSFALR", "experiment": "Confirmatory qHTS for Inhibitors of N-terminal methyltransferase 1 (NTMT1): MTaseGlo Assay (AID 1645874); further: nearly all actives have a fitted effect of over 65% in size;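 on activity change, negative = inhibition: luminescence from SAH made as NTMT1 methylates SPKRIA peptide using SAM; 0% = DMSO control and -100% = no-enzyme control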", "settings": "NTMT1 enzyme, MTase-Glo SAH luminescence; series mostly up to 100 µM; activity change, negative = inhibition: at the top concentration", "outline": "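Preincubation of NTMT1 (125 nM) plus SAM (100 uM) with test compounds lasted 15 min; methylation of 1 uM SPKRIA then proceeded 30 min in the dark at room temperature. Luciferase signal reported SAH produced.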"}
{"molecule": "COc1ccccc1C(=O)Nc1onc2c1CCCC2", "activity change, negative = inhibition": "-3.96%"}
{"molecule": "O=S(=O)(c1cccc(Cl)c1)n1c(/C=C/c2ccccc2Cl)nc2ccccc21", "Potency": "6.76 µM (active)"}
{"molecule": "COc1cc2c(NC3CCN(C(C)C)CC3)nc(N3CCCCCC3)nc2cc1OCCCN1CCCC1", "Potency": "30.8 µM (active)"}
{"molecule": "O=C(Nc1noc2ccccc12)c1c(F)cccc1F", "activity change, negative = inhibition": "-15.3%"}
{"molecule": "CCCOc1ccccc1C(=O)Nc1nc2c(s1)CCCC2", "activity change, negative = inhibition": "-17.2%"}
{"molecule": "Cc1cc(C)n2c(Nc3c(C)cccc3C)c(-c3ccsc3)nc2n1", "activity change, negative = inhibition": "0.775%"}
{"molecule": "Clc1cccc(-c2nc3ccccn3c2Nc2ccc3c(c2)OCCO3)c1", "Potency": "4.09 µM (active)"}
{"molecule": "COC(=O)c1ccc(NC(=O)CSc2nc3ccc(OC)cc3[nH]2)cc1", "activity change, negative = inhibition": "28.1% [at 51.5 µM]"}
{"molecule": "Fc1cc(Nc2nc(-c3ccncc3)nc3ccccc23)ccc1N1CCNCC1", "Potency": "21.8 µM (active)"}
{"molecule": "Oc1cccc(Nc2cc(-c3ccccc3)ncn2)c1", "Potency": "39.8 µM (active)"}
{"molecule": "Cc1ccc2nc(-c3ccc(O)cc3)c(Nc3ccc(Cl)cc3)n2c1", "activity change, negative = inhibition": "-9.35%"}
{"molecule": "COc1ccc(C(=O)CSc2nc(C)cc(C)c2C(=O)Nc2ccccc2C)cc1", "activity change, negative = inhibition": "-6.73%"}
{"molecule": "O=C(Nc1noc2ccccc12)c1ccc(F)cc1", "Potency": "39.8 µM (active)"}
{"molecule": "O=c1c2cc3c(cc2nc2sc(Nc4ccccc4)nn12)OCO3", "activity change, negative = inhibition": "-13.1%"}
{"molecule": "Cc1cccc2nc(-c3ccc(Cl)s3)c(Nc3ccc4c(c3)OCCO4)n12", "Potency": "3.25 µM (active)"}
{"molecule": "Cc1cccc(-n2cnc3cc(C(=O)NC4CCCC4)ccc32)c1", "Potency": "39.8 µM (active)"}
{"molecule": "COc1cccc(-c2n[nH]c3c2C(c2cccc(O)c2)N(C)C3=O)c1", "note": "(centres undefined)", "Potency": "44.7 µM (active)"}
{"molecule": "Cc1ccc(-n2ncc3c(NCCCN(C)C)ncnc32)cc1Cl", "Potency": "39.8 µM (active)"}
{"molecule": "Clc1ccc(-c2noc3ncnc(NC4CCCCC4)c23)cc1", "Potency": "15.8 µM (active)"}
{"molecule": "Cc1ccc(/C=C/c2nc3ccccc3[nH]2)cc1", "Potency": "6.49 µM (active)"}
{"molecule": "COc1cc(-c2nc3ccc(Cl)cn3c2Nc2ccc3c(c2)OCO3)ccc1O", "Potency": "5.15 µM (active)"}
{"molecule": "CCOc1ccccc1N1CC(c2nc3ccccc3n2CCCCOc2cc(C)ccc2C)CC1=O", "note": "(centres undefined)", "activity change, negative = inhibition": "9.65%"}
{"molecule": "Oc1cccc(Nc2nc(-c3ccccc3)nc3ccccc23)c1", "Potency": "15.8 µM (active)"}
{"molecule": "COc1cc2nc(N3CCCCC3)nc(NC3CC3)c2cc1OC", "Potency": "34.5 µM (active)"}
{"molecule": "CNc1sc(-c2cccc3ccccc23)nc1C#N", "activity change, negative = inhibition": "-9.3%"}
{"molecule": "COc1cc2c(NC3CCN(C(C)C)CC3)nc(N3CCCN(C4CCCCC4)CC3)nc2cc1OCCCN1CCCCC1", "Potency": "34.5 µM (active)"}
{"molecule": "COc1cc2c(NC3CCN(C(C)C)CC3)nc(N3CCCN(c4ccccc4)CC3)nc2cc1OCCCN1CCCC1", "Potency": "55.5 µM (active)"}
{"molecule": "Cc1ccc(Nc2ncnc3c2cnn3-c2ccccc2)c(C)c1", "Potency": "3.98 µM (active)"}
{"molecule": "COc1cc2c(NC3CCN(CC4CCCCC4)CC3)nc(N3CCCN(C)CC3)nc2cc1OCCCN1CCCCC1", "Potency": "34.5 µM (active)"}
{"molecule": "O=C(Nc1onc2c1CCCC2)c1ccccc1", "activity change, negative = inhibition": "-5.5%"}
{"molecule": "COc1ccc(C(=O)Nc2onc3c2CCCC3)cc1", "activity change, negative = inhibition": "-17.4%"}
{"molecule": "N#CNC(=O)c1ccc(-n2cccc2/C=C2\\NC(=O)N(CC(=O)Nc3ccc(F)cc3)C2=O)cc1", "Potency": "7.58 µM (active)"}
{"molecule": "CSc1ccc(/C=C/c2nc3ccccc3n2S(=O)(=O)c2cccc(Cl)c2)cc1", "Potency": "8.51 µM (active)"}
{"molecule": "CCOc1ccc(/C=C/c2nc3ccccc3n2S(=O)(=O)c2cccc(Cl)c2)cc1", "Potency": "12 µM (active)"}
{"molecule": "S=C(Nc1ccccn1)c1ccccn1", "Potency": "10.3 µM (active)"}
{"molecule": "COc1cc2c(NC3CCN(C(C)C)CC3)nc(N3CCCCC3)nc2cc1OCCCN1CCCCC1", "Potency": "38.8 µM (active)"}
{"molecule": "COc1cccc(NC(=O)CN(CCc2ccccc2)S(=O)(=O)c2ccc(Cl)cc2)c1", "Potency": "8.51 µM (active)"}
{"molecule": "COc1ccc(Nc2ncnc3sc4c(c23)CCCC4)cc1", "Potency": "15.8 µM (active)"}
{"molecule": "COc1cc2nc(N3CCCC3)nc(NC3CC3)c2cc1OC", "Potency": "38.8 µM (active)"}
